Sampled rows, rich in hits. Any-hit rate of the full collection: about 19%.
DT40 TDP1 no CPT: qHTS for Inhibitors of human tyrosyl-DNA phosphodiesterase 1 (TDP1): qHTS in cells in absence of CPT; DT40 Tdp1-/- hTDP1 cells, no CPT, ATP luminescence, 48 h; Potency, µM (titrated, usually from 46.2 µM), inactives show top-dose activity change, negative = growth inhibition, most hits filed as inhibitors; 15% of 420,000 active; AID 686978, 2013; also: potency is read from the fitted curve at half-maximal effect; nearly all actives have a fitted effect of over 55% in size
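Compound effects on proliferation are scored in DT40 Tdp1-/-;hTDP1 cells in the absence of CPT. ATP levels (CellTiter-Glo luminescence) are recorded after a ≥48 hr, 37 °C incubation.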
IL-1B inflam inh: inflammasome signaling inhibition, IL-1 beta readout; THP-1 LPS/ATP IL-1B secretion, AlphaLISA, 16 h; stronger effect = lower value; activity change, % at 57.5 µM; 4.7% of 360,000 active; in the data active = activity change below about -50%; inconclusive = mostly about -30% to -49%
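Secreted IL-1B measured by AlphaLISA bead assay after 16 h compound exposure of THP-1 cells; compounds (final up to 57.5 uM) added 1 h before LPS (250 ng/mL) and ATP (1.25 mM) stimulation; lower signal means less secretion.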
uPA generation: cell surface uPA generation inhibition | Potency, µM (series often up to 38.3 µM), for the others: at the top dose activity change, negative = inhibition, usual class: inhibitors | 0.31% of 330,000 active | AID 540303 | cell surface uPA generation assay, qHTS; active = well fitted inhibition curve with a large enough effect; inconclusive = small, poorly fitted or top-dose-only effect; inactive = no such curve, though single readings can be large or run the other way; tested in mouse RAW 264.7 cells; also: potency is read from the fitted curve at half-maximal effect; nearly all actives have a fitted effect of over 55% in size
HT1080NT lethal: kills 2HG-producing HT-1080-NT fibrosarcoma cells | AID 686970 | 1.6% of 360,000 active | HT-1080-NT fibrosarcoma viability, CellTiter-Glo ATP luminescence, 48 h | Potency, µM (top dose mostly 46.1 µM), without a hit: at the top dose activity, negative = less viability, most hits filed as cytotoxic;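 also: NT is the 2HG producing partner of a matched IDH1 knockdown line; potency is read from the fitted curve at half-maximal effect; 0% = DMSO-treated cells and -100% = media-only wells without cells; nearly all actives have a fitted effect of over 55% in size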
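A 48-hour cytotoxicity screen used HT-1080-NT cells plated 2 hours before compound delivery. ATP-based CellTiter-Glo luminescence measured viability, normalized to DMSO and no-cell controls.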
DT40 TDP1 CPT: growth inhibition of DT40 Tdp1-/-;hTDP1 cells with camptothecin (screen for TDP1 inhibitors); 12% of 420,000 active; chicken DT40 Tdp1-/-;hTDP1 cells + 20 nM CPT, ATP luminescence, 48 h; Potency, µM (top dose mostly 46.2 µM), without a hit: at the top dose activity change, negative = growth inhibition, usual class: inhibitors; also: potency is read from the fitted curve at half-maximal effect; nearly all actives have a fitted effect of over 55% in size
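Chicken DT40 Tdp1-/- cells stably complemented with human TDP1 were seeded at 400 cells/well in medium containing 20 nM camptothecin, exposed to pin-transferred compounds, and grown at 37 °C for at least 48 hr. Viability was read as ATP luminescence.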
HT1080 IDH1KD tx: toxicity to HT-1080 IDH1 knockdown cells (counter line); 2% of 360,000 active; HT-1080 IDH1 knockdown viability, ATP luminescence, 48 h; Potency, µM (top dose mostly 46.1 µM), without a hit: at the highest dose activity, negative = toxicity, actives largely listed as cytotoxic;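 also: potency is read from the fitted curve at half-maximal effect; 0% = DMSO wells and -100% = cell-free medium wells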
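IDH1KD HT-1080 cells, 750/well, RPMI + 5% FBS; compound pinned after 2 h settling; 48 h, 37 °C; CellTiter-Glo luminescence; % activity normalised to DMSO and no-cell wells; curves fitted, classed by r2 and efficacy.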
Numbers without * were called inactive; [ ] = dose if it differs, or a comment. Unless noted, calls follow the shape of the dose curve; as a rule, active = well fitted curve in the direction sought with a large enough effect; inconclusive = small, poorly fitted or top-dose-only effect, or another doubt; inactive = no such curve, though single readings can be large; an effect the other way counts as inactive or inconclusive. Unless noted, % is scaled to controls: 0 for no effect and ±100 for the full control effect.

What do the screens show for `Cc1ccc(NC(=O)Nc2ccon2)cc1`?
DT40 TDP1 no CPT: -5%; IL-1B inflam inh: inconclusive; uPA generation: -21%; HT1080NT lethal: -2%; DT40 TDP1 CPT: -19%; HT1080 IDH1KD tx: 2%

How did COc1ccc(CNC(=O)CC23CC4CC(CC(C4)C2)C3)cc1OC do in these assays?
DT40 TDP1 no CPT: -24%; IL-1B inflam inh: 23; uPA generation: -1%; HT1080NT lethal: 1%; DT40 TDP1 CPT: inconclusive; HT1080 IDH1KD tx: -1%

What do the screens show for `COc1ccccc1NC(=O)C1=C(C)Nc2nc(-c3ccco3)nn2C1c1cccc(C)c1` (configuration not stated)?
DT40 TDP1 no CPT: inconclusive; DT40 TDP1 CPT: 18µM*

Results for CCSc1nc2cc(C(=O)OC)ccc2c(=O)n1CC ?
DT40 TDP1 no CPT: -14%; IL-1B inflam inh: 9; uPA generation: -5%; HT1080NT lethal: -3%; DT40 TDP1 CPT: -23%; HT1080 IDH1KD tx: 25%

How did COc1ccc(N(CC(=O)NCCSCc2ccc(C)cc2)S(=O)(=O)c2ccccc2)cc1 do in these assays?
DT40 TDP1 no CPT: 7.3µM*; IL-1B inflam inh: inactive; uPA generation: -1%; HT1080NT lethal: -25%; DT40 TDP1 CPT: inconclusive; HT1080 IDH1KD tx: inconclusive

How did Cc1ccccc1CS(=O)(=O)Cc1ccc(C(=O)NCCc2ccccc2)o1 do in these assays?
DT40 TDP1 no CPT: inconclusive; IL-1B inflam inh: 22; uPA generation: 4%; HT1080NT lethal: -2%; DT40 TDP1 CPT: inconclusive; HT1080 IDH1KD tx: -15%

What do the screens show for `COc1ccc(C2CC3(CC(C)(C)NC(=S)N3)Oc3cc(O)cc(C)c32)cc1` (configuration not stated)?
DT40 TDP1 no CPT: 8.2µM*; IL-1B inflam inh: -1; uPA generation: 5%; HT1080NT lethal: 6%; DT40 TDP1 CPT: 9.2µM*; HT1080 IDH1KD tx: 4%

Results for COc1cccc(NC(=S)N2CCCN(Cc3ccc(F)cc3)C2)c1 ?
DT40 TDP1 no CPT: 23µM*; IL-1B inflam inh: -13; uPA generation: 5%; HT1080NT lethal: 0%; DT40 TDP1 CPT: -10%; HT1080 IDH1KD tx: inconclusive

How did COc1cc(/C=C2\SC(=Nc3ccccc3OC)NC2=O)ccc1O do in these assays?
DT40 TDP1 no CPT: inconclusive; IL-1B inflam inh: -60*; uPA generation: -13%; HT1080NT lethal: 4.1µM*; DT40 TDP1 CPT: inconclusive; HT1080 IDH1KD tx: 7.3µM*

What do the screens show for `OCCNc1nc(-c2cccnc2)nc2ccccc12`?
DT40 TDP1 no CPT: -18%; IL-1B inflam inh: -21; uPA generation: 13%; HT1080NT lethal: 2%; DT40 TDP1 CPT: -32%; HT1080 IDH1KD tx: 0%[9.24 µM]

Results for Cc1ccc(NC(=O)CSc2nc(=O)n(Cc3cccnc3)c3c2CCC3)cc1F ?
DT40 TDP1 no CPT: inconclusive; DT40 TDP1 CPT: -24%

How did NS(=O)(=O)c1ccc(-c2c(-c3ccccc3)sc3ccccc23)cc1 do in these assays?
DT40 TDP1 no CPT: -13%; IL-1B inflam inh: 6; uPA generation: -5%; HT1080NT lethal: 4%; DT40 TDP1 CPT: -14%; HT1080 IDH1KD tx: 7%

Results for CC1(C)CC2(CC(c3ccccc3)Oc3cc(O)ccc32)NC(=S)N1 (configuration not stated) ?
DT40 TDP1 no CPT: 21µM*; IL-1B inflam inh: 24; uPA generation: 14%; HT1080NT lethal: 2%; DT40 TDP1 CPT: 21µM*; HT1080 IDH1KD tx: 7%

How did CC1(C(=O)Nc2ccc3c(c2)OCO3)CCN1C(=O)C1CCCCC1 (configuration not stated) do in these assays?
DT40 TDP1 no CPT: -29%; IL-1B inflam inh: -1; HT1080NT lethal: 11%; DT40 TDP1 CPT: -12%; HT1080 IDH1KD tx: 6%

How did C#CCOCCOCCOCCNc1nc(N2CCN(C(=O)[C@H](CC(N)=O)n3cc(C(N)[C@@H](C)CC)nn3)CC2)nc(N2CCN(C(=O)[C@H](CCC(=O)O)n3cc([C@@H](N)CCCCN)nn3)CC2)n1 (some centres not stated) do in these assays?
DT40 TDP1 no CPT: 3%; IL-1B inflam inh: 14; uPA generation: 7%; HT1080NT lethal: 10%; DT40 TDP1 CPT: 0%; HT1080 IDH1KD tx: 16%

Results for O=S(=O)(Nc1nc2ccccc2nc1NCc1ccco1)c1ccc(Cl)cc1 ?
DT40 TDP1 no CPT: inconclusive; IL-1B inflam inh: 26; uPA generation: -5%; HT1080NT lethal: inconclusive; DT40 TDP1 CPT: inconclusive; HT1080 IDH1KD tx: inconclusive

What do the screens show for `O=C(C(=O)N(C1CCCCC1)C1CCCCC1)c1ccccc1`?
DT40 TDP1 no CPT: 7.3µM*; IL-1B inflam inh: 8; HT1080NT lethal: -22%; DT40 TDP1 CPT: 10µM*; HT1080 IDH1KD tx: inconclusive

How did CCC(=O)N1CCc2cc(Br)cc(S(=O)(=O)CCC(=O)Nc3ccc(Cl)cc3)c21 do in these assays?
DT40 TDP1 no CPT: -24%; DT40 TDP1 CPT: -16%

Results for Cc1ccc(S(=O)(=O)Cc2cc(F)c([N+](=O)[O-])cc2[N+](=O)[O-])cc1 ?
DT40 TDP1 no CPT: 2.9µM*; IL-1B inflam inh: -92*; uPA generation: -5%; HT1080NT lethal: 2.9µM*; DT40 TDP1 CPT: 3.7µM*; HT1080 IDH1KD tx: 6.5µM*

How did COC(=O)C(Cc1ccccc1)NC(=O)c1cc(=O)[nH]c2ccccc12 (configuration not stated) do in these assays?
DT40 TDP1 no CPT: -8%; IL-1B inflam inh: -103*; uPA generation: -2%; HT1080NT lethal: -1%; DT40 TDP1 CPT: inconclusive; HT1080 IDH1KD tx: 1%

Results for Cc1cccc(C)c1N1CC(c2nc3ccccc3n2CC(=O)OC(C)C)CC1=O (configuration not stated) ?
DT40 TDP1 no CPT: 16µM*; DT40 TDP1 CPT: inconclusive

What do the screens show for `CCc1ccc(-n2c(SCc3ccccc3C)nc3[nH]ncc3c2=O)cc1`?
DT40 TDP1 no CPT: 21µM*; DT40 TDP1 CPT: inconclusive

What do the screens show for `c1ccc(Nc2ccnc(Nc3ccccc3)n2)cc1`?
DT40 TDP1 no CPT: 21µM*; uPA generation: -12%; HT1080NT lethal: -28%; DT40 TDP1 CPT: inconclusive; HT1080 IDH1KD tx: inconclusive

Results for CNC(=S)NCCC(c1ccccc1)c1ccccc1 ?
DT40 TDP1 no CPT: -34%; IL-1B inflam inh: 4; uPA generation: 6%; HT1080NT lethal: -1%; DT40 TDP1 CPT: -23%; HT1080 IDH1KD tx: -17%

Bioassay records (PubChem)
